High-throughput results from PubChem BioAssay.
In the library only some 3.7% were active in any assay of this set; here they are far more common.
GLP-1R agonist: agonists of human GLP-1 receptor. P43220. HEK293 GLP-1R CRE-luciferase, luminescence, 4-6 h; cells express a hypersensitive GLP-1R form. Potency, µM (highest dose often 45.6 µM), hits mostly activators. 380,000 compounds, 0.007% hits. AID 624172
Target sequence (P43220 whole entry, looked up): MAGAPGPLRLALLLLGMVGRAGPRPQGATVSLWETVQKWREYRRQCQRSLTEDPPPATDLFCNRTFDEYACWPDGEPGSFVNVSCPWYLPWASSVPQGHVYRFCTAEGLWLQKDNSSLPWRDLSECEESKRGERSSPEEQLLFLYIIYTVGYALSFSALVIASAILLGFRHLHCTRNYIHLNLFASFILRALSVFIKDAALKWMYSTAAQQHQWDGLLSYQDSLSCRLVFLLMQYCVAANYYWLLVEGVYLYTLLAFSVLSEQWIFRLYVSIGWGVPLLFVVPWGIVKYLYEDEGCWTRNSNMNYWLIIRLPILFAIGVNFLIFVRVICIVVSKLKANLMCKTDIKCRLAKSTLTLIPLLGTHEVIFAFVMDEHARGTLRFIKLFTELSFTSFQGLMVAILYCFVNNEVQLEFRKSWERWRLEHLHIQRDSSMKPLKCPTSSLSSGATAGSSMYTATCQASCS
ATXN2 expr inh: reduces ATXN2 reporter expression in HEK-293 cells. HEK-293 ATXN2-luciferase reporter, luminescence, 24 h. Potency, µM (top dose mostly 57 µM), usual class: inhibitors. 360,000 compounds, 0.72% hits; note: nearly all actives have a fitted effect of over 55% in size
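qHTS (up to 57 uM final) was run with 24 h compound exposure of reporter cells at 37 °C. Each well was multiplexed: SteadyGlo luminescence measured ATXN2-luciferase expression after a fluorogenic Gly-Phe-AFC viability readout (25 uM final).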
ATXN viability: viability counter-screen for ATXN expression inhibitors | S2 cells (HEK-293 line with an ATXN2-luciferase reporter) viability, CellTiter-Fluor protease fluorescence, 24 h | Potency, µM (series often up to 56.7 µM), actives largely listed as cytotoxic | 400,000 compounds, 0.49% hits | AID 651635; note: nearly all actives have a fitted effect of over 40% in size
GLP1R inv ag: acts as inverse agonist at human GLP-1 receptor. P43220. HEK293 GLP-1R CRE-luciferase, luminescence, 24 h; GLP-1R form is constitutively active. Potency, µM (doses to about 38.3 µM), usual class: inhibitors. 410,000 compounds, 1.6% hits. AID 624417; note: nearly all actives have a fitted effect of over 55% in size
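Assay principle: reduced luminescence from a cAMP-responsive reporter in HEK293 cells co-expressing a constitutively active GLP-1R. Conditions: 24 hr compound incubation, 37 deg C, 5% CO2.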
TGFb SMAD3 inh: inhibitors of TGF-b signaling | AID 588855 | HepG2 CAGA-GFP TGF-b/SMAD3 reporter, GFP fluorescence, 18 h; TGF-beta stimulated, 500 pg/mL final | Potency, µM (series often up to 46.1 µM), hits mostly inhibitors | 410,000 compounds, 1.2% hits; note: nearly all actives have a fitted effect of over 65% in size
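TGF-beta reporter screen: HEPG2 CAGA-GFP, 1% FBS, 500 pg/mL TGF-beta final, 18 h; per-cell GFP summed per well; curves fitted and categorized by class.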
HepG2 viability: kills HepG2 cells in TGF-b inhibitor counter-screen; HepG2 CAGA-GFP viability, ATP luminescence, 18 h; Potency, µM (top dose mostly 46.1 µM), hits mostly cytotoxic; 410,000 compounds, 0.76% hits
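HepG2 CAGA-GFP cells (1000/well, DMEM with 1% FBS) received compound, then TGF-beta at 500 pg/mL final, and were incubated 18 hours at 37 degrees C. Viability was read by CellTiter-Glo luminescence. Media-only wells were set as complete cell-killing and DMSO as no toxicity.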
Numbers stand for hits; . = inactive; ? = inconclusive; / = no result shown; ! = not confirmed by another sample; [ ] = another dose, or the depositor's remark. Calls come from the whole dose curve; as a rule, active = well fitted curve in the direction sought with a large enough effect; inconclusive = small, poorly fitted or top-dose-only effect, or another doubt; inactive = no such curve, though single readings can be large; an effect the other way counts as inactive or inconclusive.

SMILES	GLP-1R agonist	ATXN2 expr inh	ATXN viability	GLP1R inv ag	TGFb SMAD3 inh	HepG2 viability
CC(C)Cc1nc(SCC(=O)N2CCCCC2)c2c(=O)n(C)c(=O)n(C)c2n1	.	.	.	10µM	?	.
CC(C)(C)OC(=O)N(CCc1ccccc1)Cc1cccc(OCc2cccc(NC(=O)c3ccccc3)c2)c1	.	.	.	10µM	.	.
CCc1ccc(N(C(=O)c2ccco2)C(C(=O)NC2CCCC2)c2ccco2)cc1 (stereo not given)	.	.	?	10µM	.	.
Clc1ccc2c(NCCNC3CCCCC3)ccnc2c1	.	2.2µM	/	?	?	13µM
O=c1[nH]c2ccc(Cl)cc2c(-c2ccccc2)c1SC(=S)N1CCOCC1	.	.	.	?	13µM	.
COc1cc2c(cc1OC)CN(C(=O)[C@H](C)N[C@@H](CCc1ccccc1)C(=O)O)[C@H](C(=O)O)C2	/	.	.	/	/	/
Cn1c(=O)c(C(=O)NNC(=O)c2ccccc2F)c(O)c2ccccc21	.	.	.	?	?	.
N#CCCN(Cc1ccccc1)C(CCc1ccccc1)C(=O)NC1CCCCC1 (stereo not given)	.	?	?	?	12.6µM	.
OC(COc1ccc(OCC(O)CN2CCCCC2)cc1)CN1CCCCC1 (stereo not given)	.	/	?	?	.	.
COc1ccc(C2/C=C\CN(S(=O)(=O)CC34CCC(CC3=O)C4(C)C)CC(=O)N2Cc2ccc(F)cc2)cc1 (stereo not given)	/	/	/	/	.	.
Cc1ccc2c(c1)CCC2=O	/	/	/	/	.	.
COc1ccc(C2/C=C\CN(C(=O)C3CC3)C(C)C(=O)N2Cc2ccc(F)cc2)cc1 (stereo not given)	/	/	/	/	?	.
CC[n+]1ccc(/C=C/c2ccc(N(C)C)cc2)c2ccccc21	.	?	8.91µM	?	6.31µM	.
CCCCCCCCSC1=CC(=O)C(OC)=C(OC)C1=O	.	/	?	.	10µM	7.1µM
CN(C)c1nc(Nc2ccc(F)cc2)nc(Oc2ccc(F)cc2)n1	.	/	.	?	?	.
CC1CCC(C(C)C)C(OC(=O)Cn2c(-c3ccc(Br)cc3)[n+](C)c3ccccc32)C1 (stereo not given)	.	?	?	?	13µM	25µM!
Cc1cccc(COC[C@H](Cc2ccccc2)N2CCN(C(=O)c3cc(Cl)cc(Cl)c3)CCC2=O)c1	.	?	?	11µM	/	/
CCc1ccccc1NC(=S)NCCSc1ccc(Cl)cc1	.	.	.	7.1µM	?	.
CCc1cc(C(=O)NCCN2Cc3ccccc3OC(c3ccsc3)C2)n(C)n1 (stereo not given)	/	/	.	/	/	/
COc1cccc(N/C(SCc2cccc([N+](=O)[O-])c2)=C(/C#N)C(N)=O)c1	.	.	.	?	?	14µM
CCCCC[C@@H](C)N1C[C@H](COCc2ccccc2)Oc2cc(N3CC[C@H](N(C)C)C3)ccc2S1(=O)=O	.	?	25.1µM	?	/	/
C/C(=C(\CCOC(=O)c1ccccc1)SS/C(CCOC(=O)c1ccccc1)=C(/C)N(C=O)Cc1cnc(C)nc1N)N(C=O)Cc1cnc(C)nc1N	/	/	.	/	/	/
Cc1ccc(Sc2ncnc3onc(C)c23)cc1	.	.	.	?	.	.
COC(=O)c1ccc(NC(=O)CCc2c(C)nc3c(c(C)nn3C(C)(C)C)c2C)cc1	.	.	.	.	15.8µM	.
COc1ccc(C=CC(=O)Nc2ccccc2C(=O)O)cc1OC	/	0.968µM	/	/	/	/
SMILES	GLP-1R agonist	ATXN2 expr inh	ATXN viability	GLP1R inv ag	TGFb SMAD3 inh	HepG2 viability
CC1(C)CCC(c2ccc(Cl)cc2)=C(CN2CCN(c3ccc(C(=O)NS(=O)(=O)c4ccc(N[C@H](CCN5CCOCC5)CSc5ccccc5)c(S(=O)(=O)C(F)(F)F)c4)cc3)CC2)C1	/	?	/	/	?	5.6µM
O=C(NCc1ccc2c(c1)OCO2)c1ccccc1Cl	.	.	.	.	.	.
c1ccc(N2CCN(Cc3ccnc4ccccc34)CC2)cc1	.	.	?	.	.	.
O=C1C=C(Nc2ccccc2)c2ccccc2C1=O	.	?	28µM	.	3.2µM	3.5µM
CCCCN(S(=O)(=O)c1ccccc1)S(=O)(=O)c1ccccc1	.	.	.	10µM	.	.
Clc1ccc2c(ccc[n+]2CCC2CCCCC2)c1	/	/	/	/	.	.
CN(C)c1ccc(/C=C/c2cc[n+]([O-])c3ccccc23)cc1	/	/	/	/	.	.
COc1ccc(CCNCC(O)COc2cccc(Br)c2)cc1 (stereo not given)	.	?	.	.[7.66 µM]	.	13µM
Cc1ccc(NC2=C(NCCO)C(=O)c3ccccc3C2=O)cc1	.	.	.	.	?	.
OC(c1ccc(F)c(F)c1)c1nc(-c2ccccc2)cs1 (stereo not given)	.	.	.	.	.	.
COc1ccc2c(c1)CCc1cnc(-n3ncc(C(=O)N4CCN(CCO)CC4)c3C3CC3)nc1-2	/	/	.	/	/	/
O=C(Nc1ccccc1C(=O)N/N=C/c1ccco1)c1ccc(F)cc1	.	.	.	.	?	13µM
O=C(CN1CCCCC1)Nc1cccc(Cl)c1	.	.	?	.	?	.
CCOC(=O)c1c(NC(=O)c2cccs2)sc2c1CC(C)(C)OC2	.	.	.	.	.	0.1µM
Cc1ccc(-n2c(C)cc(C3N=C(N)Nc4nc5ccccc5n43)c2C)c(C)c1 (stereo not given)	.	?	?	.	?	.
O=C(NC1CCCC1)c1ccc(CSc2nc3ccncc3n2Cc2ccc(F)cc2)cc1	.	?	?	?	7.9µM!	.
CCOC(=O)C1=C(C)NC2=C(C(=O)C(C(=O)OCC)C(c3ccco3)C2)C1c1ccccc1C (stereo not given)	/	/	/	/	.	.
Cc1ccc(-n2ncc(C(=O)NC3CCCCC3)c2C2CCN(C(=O)OC(C)(C)C)CC2)cc1	/	/	/	.	.	.
COc1cc2c(cc1O)CC[C@@H]1[C@@H]2CC[C@]2(C)[C@@H](O)CC[C@@H]12	.	.	?	11µM	.	.
CC(C)(C)c1cc(C(=O)NNc2cc(C(F)(F)F)ccc2Cl)n(Cc2ccccc2)n1	.	?	.	4µM	11µM	10µM
COc1ccc(CC(N)c2csc(NC(=O)Nc3ccc(OC)cc3)n2)cc1 (stereo not given)	.	?	?	.	?	.
Cc1c(C(=O)NCCCN2CCCC2=O)cnn1-c1ncc2c(n1)-c1ccccc1CC2	/	/	.	/	/	/
